# Laboratory results as given in PubChem BioAssay AID1508600 (Functional Genomics Laboratory (NCATS/FGL), 2020).
# Among all 53,000 sequences or so, about 3,700 (7%) were called active. Many of the other results were omitted from the sample, so actives are more common in it than they were. Unmarked numbers belong to inactive results.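 The calls were made as follows: active = gene knockdowns whose robust z-score for IL-1 alpha signal is at least 2 or at most -2, so actives lie on both sides; inactive = the rest.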
# Experiment: Components of the Cytosolic LPS Sensing Pathway: Gene Identification via Genome-wide siRNA Screen;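 also: robust z of the log signal after scaling to non-targeting control siRNA wells of the plate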
# Details: RAW264.7 macrophages, IL-1a HTRF, actives lie on both sides, screened at 100 nM (by protocol), cells primed 5 h with Pam3CSK4 first
# Procedure, shortened: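 Mouse macrophage line RAW264.7 is transfected with siRNA (100 nM final), grown 48h, primed with TLR ligand Pam3CSK4 5 h and given intracellular LipidA 24 h. IL-1a in supernatant is read by HTRF and viability by luminescence.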
row,Sequence,z-score
1,GGCUUGUACUACCAUGACATT against Rasgef1b,-2.76 (active)
2,GGUUUCAAGACAUUGAAAGTT against Arl14ep,-0.424
3,GGUAAUUAAAACCAUGGAGTT against Rex1bd,-0.0412
4,GGAAAAGACAUCAGAUGAATT against Mrpl1,0.233
5,GGUCAGAAGUUAAUUUAUGTT against Rad23b,-0.413
6,GUGCAUGCAGUGUUGUUUUTT against Magea5,0.711
7,GGUCAGGUUGCCAAGAAGGTT against Sbds,1.59
8,GGAUCAAAGGAAGAAGGGCTT against Zbtb24,-0.00585
9,CGAAGGCUUCCCUUUUAUCTT against Tmem150b,2.67 (active)
10,GGUUAUCUUUGGGACUUAATT against Lrmp,-1.66
11,GUUCCACAAAGACCAUCAGTT against Olfr134,0.679
12,GGCCAUGGUGGCGUGUUAUTT against Egln2,-0.524
13,CCUAUAAAUGUCCUUAGUCTT against Ccdc115,0.127
14,CGGCAUUUGCUAAUGGUCGTT against Actl6a,-2.79 (active)
15,GCCCAAGGUAACAACAAGCTT against Rtn4r,1.28
16,GGUACCUAGGAUGCUCUCATT against Ift140,-2.23 (active)
17,GCUGGUACAGCGUAUACCATT against Cep170b,-1.03
18,GGAACUUGAAAUCGUAAUUTT against Magohb,-0.121
19,CCUGAUUAUUCUGAGAAAUTT against Adsl,1
20,GGUGAGAUGGUUCAACAUGTT against Olfr77,1.7
21,GGAAAGUCUACAUGUAUUATT against Enpp6,-0.886
22,GGAGGAAAAGGCAAUCGUUTT against Mtg2,0.359

row,Sequence,z-score
1,GCUCGAGGACUAUAUGAAUTT against Xrcc1,2.03 (active)
2,CGGCACACUAAGAAACGGATT against Odf3l1,0.152
3,GCUACAUAAUUCCGAAGUUTT against Fmr1,2.23 (active)
4,GGUUCAAGAGGAGACUACUTT against BC005624,-0.127
5,GGUAGGACUAACAAUAAAATT against Gpr4,-0.0158
6,GGAAAUAUGUGUCCGCACUTT against Mfap2,-0.0699
7,GCUGGUUACAUAAAGCUACTT against Slc25a51,0.0694
8,CAGCGGCCGCGCUUCACCGTT against 4930404N11Rik,0.92
9,GGCAUCCACACAGAACAAGTT against Zfp467,-0.287
10,GGCUUUUCACAAAACUGUUTT against Zfp120,1.07
11,GGAGGUUCAACAUGAAAAUTT against Lingo2,-0.253
12,GGCCUUUAUUCUAUGCAGUTT against Htr3a,1.59
13,GGUUAGAGAUUGUUCUGUUTT against Olfr267,2.02 (active)
14,CCAAGCGAAUGCUGGACAUTT against Cox4i1,3.44 (active)
15,GGAUGGCAGCUUUGACCUUTT against Cdc42ep2,0.566
16,CGAAAUUGAUUCUAUCUGCTT against Katnal1,-0.59
17,GCCAAGAAAGAUCAUUGACTT against Far2,-0.703
18,GGUGCAUUCCUUGUGAAUGTT against Ctbp2,0.141
19,CGAGAAGAACUGUGUAAAGTT against Vldlr,-0.184
20,GGGUAUUUCCACUUCAUAGTT against Acsm2,1.59
21,CGGCCAUAUAAUUUUGAAUTT against Tbx20,0.233
22,GGCAGUCACUGGCUAAAUGTT against Ugt2a1,2.13 (active)

row,Sequence,z-score
1,GGAUGUCUAUUUUUGGUCATT against Esd,-0.819
2,GGAUGUUUGGACAUCAUUUTT against 2610002M06Rik,0.204
3,CCCAGUUAUCCUGAAAAGUTT against Ears2,0.526
4,GGUUCUGCUGGACAACUUUTT against Cyp46a1,-0.377
5,CCGCGUGUAUAAGUUGGUGTT against Mrpl9,1.23
6,GGAUAGCUCUAUUAUCUCUTT against Serpinb3a,1.24
7,GCUAAAUUCAGCUGAGGCUTT against Kdm4d,-0.217
8,GGCAUUGCUGACUACAAACTT against Tcn2,2.15 (active)
9,GGUUUUUCAGUGACACAUGTT against Vmn1r192,2.26 (active)
10,GGCACUUAAGUAUUCUUCATT against Wac,-0.412
11,GAGCUCCUCUGCUUUCUCUTT against Ms4a6d,-2.74 (active)
12,GGAAAUAAACAAGUCCCACTT against Urm1,0.465
13,GCCGACAACACAAAAUUAUTT against Vps26b,0.4
14,GGCUGAUCCAUUUUCACAATT against Adam6a,-2.77 (active)
15,GGCAACAGACAAACAGCCGTT against Ugcg,-1.54
16,GGAUGAGCUGAGGAAAUCCTT against Psd2,-0.535
17,GGAUCUGAAGAUGAUGAACTT against Ces2e,0.0623
18,CCGUCAUCUACACCUAUUUTT against Olfr525,0.102
19,GGAUUCAAACUGGUUUUCATT against Ptcd3,1.8
20,GGAGGAUAUAAAAAAGAAGTT against L2hgdh,0.00317
21,GGCUGUGCUACAGUUUCUCTT against Get4,-0.498
22,GCUAAAGAAAAGUGGAGACTT against Pbdc1,0.165

row,Sequence,z-score
1,GGAUCUUGAUAGACUGAUGTT against Rhox5,0.362
2,GGUUCAGAAUUUAACCUUATT against Phc3,3 (active)
3,CGCAAGCCUGACAUACUGCTT against Etv3,0.382
4,GGAACAGCUAAAGUUGGGATT against Kcnj9,0.5
5,GCCUUUUAUACAUGUUUGATT against B130024G19Rik,-1.55
6,GGAAUGAGAAGAGAGGAUCTT against Rpp25,-0.239
7,GAGCAAUAAGCUAGGGUGATT against Olfr1428,0.239
8,GGCAACAGCAUCCUACUCUTT against Olfr652,-2.12 (active)
9,GGCAACUGAAUGUUUCCUATT against Nudt19,-1.41
10,GGAAAUUGGAGAUUUUUCCTT against Ccdc54,-1.02
11,GGUUUGAUCUCAUUUUCCUTT against Mcm4,2.92 (active)
12,CCCAAACAGACUAGAUCCGTT against Rab20,3.37 (active)
13,GGAUUAUGCAAGUUACAUUTT against Nsf,-0.63
14,GCCACAUCGUAGACAAGUATT against Zfp41,-2.71 (active)
15,GCACGUAGUAAGAUGUUACTT against Cnot9,-0.969
16,CCACACACUGAUCAACGUGTT against Unc93b1,0.336
17,GGACGAUUGCCAUAUGAACTT against Ice2,-0.99
18,CCCAACAUAUUUUUUAGCATT against Hmgcll1,-0.506
19,GGCCAAGUGAUAGAGUUCATT against Crygd,1.22
20,GGGAUGGAGGAGGAGCUUATT against Bad,0.86
21,GGUGGUCCAGACCAAGUACTT against Pfdn5,-1.02
22,CCAGACCUGUGGUAAUCUATT against D3Ertd751e,-0.875

row,Sequence,z-score
1,GGGCUAUGUAUUGUAAAUGTT against Nxf1,-2.79 (active)
2,CCGUGUGAAUCCCUGCAUUTT against Aldoa,-2.85 (active)
3,GGUCAAAGGUGAAGAGAAATT against Chgb,1.43
4,GCAGACUAAAAUCACGACATT against Ednra,2.62 (active)
5,GGGUCCAUGAACUCAAGAUTT against Rrnad1,0.473
6,CCACUAUUAAACUUCUCAATT against Pex3,0.32
7,GGUUACUCCUUUUUCAAUGTT against Elf5,-0.636
8,CGUGCCAAUUGAAAAAAACTT against Prkn,1.23
9,GGACUUAUUUCUUUAAGGATT against Mmp17,-0.567
10,CGAGAUAGAGUCUGGAAUUTT against 1700092C17Rik,3.91 (active)
11,GCACCUUCCAUCGGAAUGCTT against Tyw5,-0.269
12,GGUUUUGUGGGAAGAGUCATT against Ccdc163,-2.99 (active)
13,GGUUGAGUGUUUGAAGUCATT against Slc38a11,-1.9
14,GCAGAGUGCUCGUAGAGUGTT against Heatr5a,0.96
15,GCAUUUCACCUGGAGCCUUTT against Zfp108,-1.11
16,GGUUUAACUUUAAUGAUGGTT against Cacna1e,-1.39
17,GGCGUGAACCAAACAGACUTT against Calcrl,-0.604
18,GCAUCAUUAUCUUACCAACTT against Olfr826,-0.994
19,GGCCUGUGGUUAUGCUGUGTT against Cyp2b10,-0.716
